Screening data from PubChem.
aSyn 5UTR act: Activators working through SNCA 5'UTR binding (MLPCN). 300,000 tested, 7.1% active. activity score, % (tested at 7.5 µM), hits read low. alpha-synuclein 5'UTR reporter, activators screen; in the data active means activity score below about -60%
Starred values were filed as active, the others as inactive. Only a sample is shown.

SMILES	aSyn 5UTR act
Cc1cnc(C(=O)Nc2ccc(OC(F)(F)F)cc2)cn1	-239.5*
COc1ccc(CSc2nnc(C)s2)cc1F	-127.4*
COc1ccc(C(=O)c2ccc(N(C)C)cc2)c2ccccc12	73.8
Cc1cccc2c(N=Nc3ccccc3)c(O)[nH]c12	-112.1*
Cc1ccc(NC(=O)C2=C(O)c3sccc3N(C)S2(=O)=O)cc1	-101.2*
COc1ccc(C(=O)Nc2nc3c(s2)Cc2cc(OC)ccc2-3)cc1	-108.7*
CC(C)C(=O)OCC(=O)Nc1ccc(N=Nc2ccccc2)cc1	-186.4*
COc1c(C(=O)NNC(=O)c2ccccc2)csc1Br	-82.4*
Cc1csc(NC(=O)c2ccc(Br)s2)n1	-101.9*
Cc1ccc(C(=O)O/N=C(\N)c2ccc(Br)cc2)cc1	-215.0*
Cc1ccc(C(=O)c2sc3nc4c(cc3c2N)CCC4)cc1	-132.4*
Cc1ccc(/C=C\c2nccc3c2[nH]c2ccccc23)cc1	-124.8*
Cn1cc(C(=O)C(=O)NC2CCCCC2)c2ccccc21	-67.9*
Cc1ccc(/C=N/N=C/c2ccc(C)cc2)cc1	-110.1*
COc1ccc(C(=O)NCCC2=CCCCC2)cc1	57.0
Cc1ccc(C(=O)/C=C/Nc2cccc([N+](=O)[O-])c2)o1	-167.2*
Cc1ccsc1/C=C1\CCC(C2CCCC2)C1=O (configuration not stated)	-163.5*
Cc1ccc(C(=O)Nc2ccccc2OC(F)F)cc1	-62.5*
O=C1C(Cl)=C(Nc2ccccc2O)C(=O)N1CCc1ccccc1	-87.3*
O=c1c2ccccc2nc2ccc(N3CCOCC3)nn12	-84.8*
O=C(Nc1ccncc1)c1sc2ccccc2c1Cl	-97.2*
CC(=O)C(C)Oc1ccc2c3c(c(=O)oc2c1)CCCCC3 (configuration not stated)	-109.2*
O=C(Nc1ccccc1)c1ccc2snnc2c1	-78.8*
COc1ccc2cc3cc(C(=O)NC(C)C)oc3nc2c1	-142.0*
COc1ccc(C=Nc2cccnc2N)cc1	-67.2*
SMILES	aSyn 5UTR act
Cc1ccc(-c2c(C)sc(=NC(=O)c3ccco3)n2C)cc1	-122.8*
Cc1occc1C(=O)N/N=C/c1ccc(OCc2ccccc2)cc1	-137.7*
COc1ccc(/C(N)=N/OC(=O)c2ccc3c(c2)OCO3)cc1	-98.3*
Cc1ccc(S(=O)(=O)N(C)c2ccc(OCC(=O)Nc3nc(-c4ccccc4)cs3)cc2)cc1	-73.3*
Cc1ccc(C(=O)c2coc3ccc(O)cc23)cc1	-64.2*
CC(=O)Nc1nc(NC(=O)/C=C/c2ccccc2)n(-c2ccccc2)n1	78.9
CCCC1=[N+](CC(=O)c2ccccc2)CCn2cccc21	-71.7*
O=c1c(-c2ccccc2)n[nH]c2ccccc12	-86.6*
CCOC(=O)c1ccccc1NC(=O)Cn1c(-c2nonc2N)nc2ccccc21	73.0
COc1cc(OC)c(OC)cc1/C=C/c1cc(C(F)(F)F)[nH]c(=O)n1	-121.1*
CCOc1ccc(/C=C/C2=Cc3c(sc(NC(=O)CSc4n[nH]c(N)n4)c3C#N)C(C)(C)C2)cc1	-95.0*
O=C(Nc1cc(=O)[nH]c(=O)[nH]1)c1cc(Cl)ccc1Cl	-64.9*
CCc1cc(C(=O)O)c(NC(=O)/C=C/c2ccc(OC)cc2)s1	-119.4*
COc1ccc(C(=O)NC(=O)COC(=O)c2ccc3ncsc3c2)cc1	-82.1*
CC1CN(S(=O)(=O)c2cc(C(=O)NCCC3=CCCCC3)ccc2Cl)CC(C)O1 (configuration not stated)	-85.2*
O=C(c1ccc([N+](=O)[O-])o1)N1CCN(c2nc3ccc(F)cc3s2)CC1	-108.3*
O=C(CSc1ccc(F)cc1)Nc1ccc(N2CCOCC2)cc1	-74.1*
O=C(NNc1nc2ccccc2s1)Nc1ccc(F)cc1	-157.4*
CC(C)(C)OC(=O)N/N=C\C=C\c1ccc2c(c1)OCO2	-197.1*
CCCOc1ccc(/C=C/c2c([N+](=O)[O-])c(=O)n(C)c(=O)n2C)cc1	-129.6*
O=c1c2sccc2nc(SCc2cc(=O)n3cc(Br)ccc3n2)n1Cc1ccccn1	-90.4*
CC(C)OCCCNC(=S)NNC(=O)c1ccc(Cl)c(Cl)c1	-87.4*
O=C(CSc1nc2cc(Cl)ccc2s1)c1ccco1	-209.6*
O=C(Nc1ccc2c(c1)OCO2)Nc1cnccn1	-98.3*
COc1cccc(NC(=O)CC(=O)c2ccccc2)c1	-111.5*
SMILES	aSyn 5UTR act
C=CCn1c(Sc2ccccc2)nc2c1c(=O)[nH]c(=O)n2C	59.6
CCOc1ccc2nc3cc(NCc4ccc(OC)cc4)ccc3c(N)c2c1	108.6
O=C1CCCC/C1=C/Nc1ccc2c(c1)OCO2	-138.6*
Brc1ccc(C2=Nn3c(nnc3-c3n[nH]c4c3CCC4)SC2)cc1	86.0
Cc1cc2oc(C(=O)Nc3nonc3C)c(C)c2cc1C	-174.6*
CNC(=O)c1ccc(-c2cc(C(F)(F)F)nn2C)s1	-142.0*
Cc1ccc(NC(=O)Cc2noc3ccccc23)cc1	-172.8*
O=C(N/C(=C/c1cccc(Br)c1)c1nc(=S)[nH][nH]1)c1ccccc1	-77.1*
C/C(=N\Nc1nncc2ccccc12)c1ccc(C(C)(C)C)cc1	-83.6*
C/C(=C\C(=O)c1ccc(C)o1)Nc1ccc2c(c1)OCO2	-170.3*
O=C(Nc1ccccn1)Nc1cccs1	-76.8*
O=C(NCC1CCCO1)C(=O)N/N=C/c1ccc(OCc2ccccc2Cl)cc1 (configuration not stated)	-106.3*
O=C(Nc1nc2ccsc2c(=O)s1)C1CCC1	-95.5*
Oc1ccc(NCc2ccc(OCc3ccccc3)cc2)cc1	-100.2*
COCCSc1nnc(NC(=O)c2ccc3c(c2)OCO3)s1	-118.2*
CN(c1ccc(O)cc1)S(=O)(=O)c1ccc2ccccc2c1	-111.3*
C=CCn1c(O)c(N=NC(=S)Nc2ccccc2F)c2cc(S(=O)(=O)N3CCOCC3)ccc21	77.9
Cc1ccsc1CCNC(=O)C1CCC(=O)N(CCc2cccc(F)c2)C1 (configuration not stated)	-102.3*
O=c1oc2ccccc2c2oc3cc(O)c(O)cc3c12	-83.2*
O=[N+]([O-])c1ccccc1/C=N/OCc1ccccc1	-167.3*
CC(=O)Nc1nc(C)c(-c2csc(Nc3ccccn3)n2)s1	-114.5*
Cn1c(SCC(=O)c2ccc(F)cc2)nnc1-c1cnccn1	-62.7*
COc1ccc2c(c1)C1=NN(/C(C)=C\C(C)=O)C(c3ccccc3)C1CC2 (configuration not stated)	-140.8*
FC(F)(F)c1ccc2c(c1)nc1n2CCCC1	-65.4*
Fc1cc(F)c2nc(N3CCCCC3)sc2c1	-98.2*
SMILES	aSyn 5UTR act
Cc1ccc(C(=O)CCC2CCCCC2=O)cc1 (configuration not stated)	-151.2*
O=C(Nc1ccc(NC(=O)c2cccs2)c(Cl)c1)c1cccs1	-117.6*
CCc1ccccc1NC(=O)c1ccc([N+](=O)[O-])s1	-68.0*
O=C1/C(=C\c2cccs2)Sc2ccc3ccccc3c21	-164.6*
Cc1ccccc1C(=O)Nc1ccc(N2CCCC2)cc1	-153.5*
COc1cccc(NC(=O)Nc2cc(C)on2)c1	-92.6*
CCNC(=O)c1cc2c(=O)n3cccc(C)c3nc2n(CCc2ccccc2)c1=N	-104.5*
